Test results as given in PubChem BioAssay (Tox21).
Records with an inconclusive call do not appear. Activity calls are given as the source filed them. Unless noted, calls follow the shape of the full dose curve.

Legend:
[1] = Nuclear factor erythroid 2-related factor 2/antioxidant responsive element (Nrf2/ARE) small molecule agonists: qHTS cell viability counter screen in human keratinocytes (AID 1919968; active = well fitted curve in the direction sought with a large enough effect in the repeat runs; an effect the other way counts as inactive or inconclusive; also: nearly all actives have a fitted effect of over 55% in size)
Outline: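 CellTiter-Fluor fluorescence, read 1 h after reagent, gave viability in the same wells as the ARE-luciferase assay. KeratinoSens cells (1,500/well) had 23 h compound exposure at 37 C/5% CO2 following 5 h plating.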

[2] = Nuclear factor erythroid 2-related factor 2/antioxidant responsive element (Nrf2/ARE) small molecule agonists: luciferase reporter gene qHTS assay in human keratinocytes (AID 1919969); also: nearly all actives have a fitted effect of over 35% in size; also: potency is read from the fitted curve at half-maximal effect
[3] = biological target: Gonadotropin-releasing hormone receptor (Homo sapiens) (UniProt P30968); experiment: Human gonadotropin-releasing hormone receptor (GnRHR) small molecule agonists, calcium flux assay in GnRHR-HEK293 cells (AID 1920063); also: nearly all actives have a fitted effect of over 35% in size
Gonadotropin-releasing hormone receptor (Homo sapiens), sequence (P30968 whole entry, looked up): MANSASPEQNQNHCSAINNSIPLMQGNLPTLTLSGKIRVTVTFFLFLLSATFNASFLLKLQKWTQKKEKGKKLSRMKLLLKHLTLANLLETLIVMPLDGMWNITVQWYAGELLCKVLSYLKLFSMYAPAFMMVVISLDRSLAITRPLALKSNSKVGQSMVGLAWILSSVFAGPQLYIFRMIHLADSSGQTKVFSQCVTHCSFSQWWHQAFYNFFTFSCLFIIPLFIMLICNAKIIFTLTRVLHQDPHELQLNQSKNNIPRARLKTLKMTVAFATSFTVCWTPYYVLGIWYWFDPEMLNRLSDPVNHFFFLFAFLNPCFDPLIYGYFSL
Outline: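 Agonist mode: compounds at 15 concentrations, in triplicate, went onto calcium dye-loaded GnRHR-HEK293 cells. Intracellular calcium was then followed as 480/540 nm fluorescence at 1 s intervals over 3 min.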

[4] = biological target: KiSS-1 receptor (Homo sapiens) (UniProt Q969F8); experiment: Human kisspeptin (KISS1R) small molecule agonists, calcium flux assay in KISS1R-HEK293 cells (AID 1920064; active = well fitted curve in the direction sought with a large enough effect in the repeat runs; an effect the other way counts as inactive or inconclusive)
KiSS-1 receptor (Homo sapiens), sequence (Q969F8 whole entry, looked up): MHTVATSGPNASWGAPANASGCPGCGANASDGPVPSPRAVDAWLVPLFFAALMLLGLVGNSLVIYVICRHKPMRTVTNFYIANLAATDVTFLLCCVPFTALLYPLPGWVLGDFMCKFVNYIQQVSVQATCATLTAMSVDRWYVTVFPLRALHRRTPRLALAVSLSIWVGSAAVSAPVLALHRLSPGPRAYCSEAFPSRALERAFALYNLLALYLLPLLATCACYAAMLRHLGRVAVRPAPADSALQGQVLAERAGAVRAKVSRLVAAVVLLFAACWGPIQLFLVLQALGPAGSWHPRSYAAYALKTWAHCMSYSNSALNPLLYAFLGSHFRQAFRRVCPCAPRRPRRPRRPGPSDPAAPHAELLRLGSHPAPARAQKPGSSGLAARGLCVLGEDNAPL
Outline: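 Agonist mode: intracellular calcium rise tracked at 1 s intervals over 3 min (480/540 nm) immediately after compound addition to dye-loaded KISS1R-HEK293 stable cells. Each compound tested at 15 concentrations in triplicate.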

[5] = G protein-coupled receptor (GPCR) small molecule agonists, calcium flux assay: HEK293 wild type cell line counter screen (AID 1920065)
Outline: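 Calcium flux counter screen: compound added in agonist mode at 15 concentrations in triplicate to dye-loaded parental HEK293 cells. Fluorescence (480/540) read kinetically for 3 min; ATP served as positive control.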

[6] = p53 small molecule agonists, cell-based qHTS assay with human liver microsomes (AID 1963577);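 also: p53 response element beta-lactamase reporter cells with liver microsomes plus NADPH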
Outline: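 HLM-supplemented p53RE-bla reporter assay: 16 h compound exposure at 37 C, microsomes and NADPH each 0.5 mg/mL final, read by fluorescence intensity.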

[7] = p53 small molecule agonists, cell-based qHTS assay with rat liver microsomes (AID 1963578)
Outline: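 Quantitative HTS of the Tox21 10K library: p53RE-bla cells, rat liver microsomes plus NADPH at 0.5 mg/mL final each, 16 h at 37 C, beta-lactamase fluorescence detection.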

[8] = p53 small molecule agonists, cell-based qHTS assay with human liver microsomes: qHTS cell viability counter screen (AID 1963579); also: nearly all actives have a fitted effect of over 45% in size
Outline: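 Viability of p53RE-bla cells is measured as CellTiter-Glo luminescence following a 16 h, 37 C incubation with compound, liver microsomes from human donors and NADPH.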

[9] = p53 small molecule agonists, cell-based qHTS assay: qHTS cell viability counter screen (AID 1963581); also: nearly all actives have a fitted effect of over 45% in size
Outline: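 Counter screen read by CellTiter-Glo luminescence (ATP content, 30 min at room temperature), run in the same wells as the beta-lactamase reporter read. HCT-116 p53RE-bla cells saw compounds for 16 h at 37 C.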

[10] = p53 small molecule agonists, cell-based qHTS assay (AID 1963582; active = well fitted activation curve with a large enough effect in the signal ratio in the repeat runs, not every such curve was filed as active; the % refers to the signal ratio)
Outline: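 Read-out is beta-lactamase FRET fluorescence after 2 h at room temperature with LiveBLAzer B/G substrate. p53 response element-bla cells were treated 16 h at 37 C with compounds in DMSO, added 5 h after seeding.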

[11] = biological target: 5-hydroxytryptamine receptor 2A (Homo sapiens) (UniProt P28223); experiment: 5-hydroxytryptamine receptor 2A (HTR2A) small molecule antagonists, cell-based qHTS assay (AID 1963586); also: nearly all actives have a fitted effect of over 45% in size
5-hydroxytryptamine receptor 2A (Homo sapiens), sequence (P28223 whole entry, looked up): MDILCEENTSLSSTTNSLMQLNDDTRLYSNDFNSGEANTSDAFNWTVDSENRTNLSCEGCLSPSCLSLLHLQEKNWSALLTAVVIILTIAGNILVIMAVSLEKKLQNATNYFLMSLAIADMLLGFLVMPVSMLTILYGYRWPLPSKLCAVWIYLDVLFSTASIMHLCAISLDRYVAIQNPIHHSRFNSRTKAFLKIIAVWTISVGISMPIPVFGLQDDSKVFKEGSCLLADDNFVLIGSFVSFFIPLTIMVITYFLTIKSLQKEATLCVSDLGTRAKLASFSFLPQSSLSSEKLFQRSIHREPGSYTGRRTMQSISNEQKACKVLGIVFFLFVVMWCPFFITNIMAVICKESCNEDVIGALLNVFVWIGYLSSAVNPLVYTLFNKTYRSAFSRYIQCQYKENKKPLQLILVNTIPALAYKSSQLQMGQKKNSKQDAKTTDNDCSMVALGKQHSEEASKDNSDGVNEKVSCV
Outline: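 CHO cells stably expressing human HTR2A were plated for 18 h at 37 C, then loaded with calcium dye for 1 h. Compounds were preincubated 5 min at room temperature before DOI (4 nM solution) was added. Kinetic fluorescence was read for 3 min.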

[12] = biological target: 5-hydroxytryptamine receptor 2A (Homo sapiens) (UniProt P28223); experiment: 5-hydroxytryptamine receptor 2A (HTR2A) small molecule agonists, cell-based qHTS assay (AID 1963587); also: nearly all actives have a fitted effect of over 30% in size
Outline: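 Kinetic calcium-flux fluorescence (2 min, 1 sec intervals) after compound addition in agonist mode. HTR2A-CHO cells were cultured 18 h, then dye-loaded 1 h at 37 C.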

[13] = biological target: Muscarinic acetylcholine receptor M1 (Homo sapiens) (UniProt P11229); experiment: Cholinergic receptor muscarinic 1 (CHRM1) small molecule antagonists, cell-based qHTS assay (AID 1963588); also: nearly all actives have a fitted effect of over 40% in size
Muscarinic acetylcholine receptor M1 (Homo sapiens), sequence (P11229 whole entry, looked up): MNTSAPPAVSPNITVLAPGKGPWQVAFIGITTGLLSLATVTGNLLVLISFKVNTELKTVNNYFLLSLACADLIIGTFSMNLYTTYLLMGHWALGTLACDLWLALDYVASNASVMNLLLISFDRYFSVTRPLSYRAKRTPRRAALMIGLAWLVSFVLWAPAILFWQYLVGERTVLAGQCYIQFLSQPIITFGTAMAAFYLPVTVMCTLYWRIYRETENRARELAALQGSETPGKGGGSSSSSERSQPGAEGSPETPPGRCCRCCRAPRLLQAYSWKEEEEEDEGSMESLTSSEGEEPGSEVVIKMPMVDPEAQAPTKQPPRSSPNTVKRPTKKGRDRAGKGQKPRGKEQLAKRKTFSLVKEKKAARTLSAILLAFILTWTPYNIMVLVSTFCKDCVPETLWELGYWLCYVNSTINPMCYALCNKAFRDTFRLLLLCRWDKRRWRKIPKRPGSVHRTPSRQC
Outline: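 Compounds were tested at 15 concentrations in three independent runs. Dye-loaded CHRM1-CHO cells were exposed 5 min at room temperature before stimulation by acetylcholine added at 50nM. Intracellular calcium was read kinetically on FDSS for 3 min.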

[14] = biological target: Muscarinic acetylcholine receptor M1 (Homo sapiens) (UniProt P11229); experiment: Cholinergic receptor muscarinic 1 (CHRM1) small molecule agonists, cell-based qHTS assay (AID 1963589); also: nearly all actives have a fitted effect of over 35% in size
Outline: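 Agonist-mode calcium-flux screen: compounds at 15 concentrations, three independent runs, were pin-transferred onto dye-loaded human CHRM1-CHO cells. Fluorescence was then recorded kinetically every second over minutes.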

[15] = cAMP Responsive Elements (CRE) small molecule agonists, cell-based qHTS assay (AID 1963590)
Outline: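 Agonist mode: compound added to CRE-bla HEK 293T cells (2,000/well, 18 h after plating) for 3 h at 37 C/5% CO2. Reporter activity detected via FRET beta-lactamase substrate, 2 h room-temperature loading.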

[16] = biological target: Beta-2 adrenergic receptor (Homo sapiens) (UniProt P07550); experiment: Adrenergic beta2 receptor (ADRB2) small molecule antagonists, cell-based qHTS assay (AID 1963592); also: series mostly up to about 92 µM; nearly all actives have a fitted effect of over 50% in size
Beta-2 adrenergic receptor (Homo sapiens), sequence (P07550 whole entry, looked up): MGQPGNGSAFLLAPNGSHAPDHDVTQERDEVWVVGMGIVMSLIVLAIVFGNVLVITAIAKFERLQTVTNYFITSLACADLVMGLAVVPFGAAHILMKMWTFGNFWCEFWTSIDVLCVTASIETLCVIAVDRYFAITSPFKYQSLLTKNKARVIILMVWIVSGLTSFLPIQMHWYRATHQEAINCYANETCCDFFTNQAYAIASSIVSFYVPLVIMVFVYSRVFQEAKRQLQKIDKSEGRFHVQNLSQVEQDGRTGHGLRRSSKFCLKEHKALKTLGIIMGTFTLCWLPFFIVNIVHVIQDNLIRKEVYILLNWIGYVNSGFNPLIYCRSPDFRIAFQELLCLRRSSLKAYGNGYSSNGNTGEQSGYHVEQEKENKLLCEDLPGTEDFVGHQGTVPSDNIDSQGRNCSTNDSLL
Outline: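 Assay format: CHO-ADRB2 cells, 18-20hr seeding at 37C/5% CO2, then compound plus 1nM isoproterenol agonist mix for 0.5hr RT. Homogeneous time-resolved fluorescence cAMP detection after 1hr, expressed as 665/615 nm ratio.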

[17] = biological target: D(2) dopamine receptor (Homo sapiens) (UniProt P14416); experiment: Dopamine D2 receptor (DRD2) small molecule agonists, cell-based qHTS assay (AID 1963594); also: nearly all actives have a fitted effect of over 35% in size
D(2) dopamine receptor (Homo sapiens), sequence (P14416 whole entry, looked up): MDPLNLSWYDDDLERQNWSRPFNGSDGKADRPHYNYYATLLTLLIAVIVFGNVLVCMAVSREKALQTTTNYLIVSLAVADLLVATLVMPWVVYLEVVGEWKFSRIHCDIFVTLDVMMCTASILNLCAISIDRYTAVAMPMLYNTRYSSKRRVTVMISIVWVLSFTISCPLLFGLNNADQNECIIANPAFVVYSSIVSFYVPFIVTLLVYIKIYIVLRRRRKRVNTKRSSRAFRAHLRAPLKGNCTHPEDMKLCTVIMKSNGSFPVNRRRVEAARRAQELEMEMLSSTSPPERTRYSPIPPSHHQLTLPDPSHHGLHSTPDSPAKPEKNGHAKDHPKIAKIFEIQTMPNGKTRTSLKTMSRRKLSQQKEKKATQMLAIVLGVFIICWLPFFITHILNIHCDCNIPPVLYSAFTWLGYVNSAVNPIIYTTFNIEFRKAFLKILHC
Outline: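 cAMP accumulation in DRD2-HEK293 cells measured by HTRF after 1 h detection; compounds added 10 min before NKH477 (200nM […]) forskolin-analogue stimulation, 30 min at room temperature, with Ro20-1724 present at 0.1 mM final.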

[18] = biological target: D(2) dopamine receptor (Homo sapiens) (UniProt P14416); experiment: Dopamine D2 receptor (DRD2) small molecule antagonists, cell-based qHTS assay (AID 1963595; active = well fitted inhibition curve with a large enough effect in the signal ratio in the repeat runs, with a control signal flat; the % refers to the signal ratio)
Outline: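 HTRF cAMP read-out at 665 and 620 nm emission (340 nm excitation). Antagonist mode: compounds were tested against 12 nM quinpirole in DRD2-HEK293 cells, with 200 nM NKH477 raising cAMP and 0.1 mM Ro20-1724 blocking its breakdown.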

[19] = cAMP Responsive Elements (CRE) small molecule antagonists, cell-based qHTS assay (AID 1963591; active = well fitted inhibition curve with a large enough effect in the signal ratio in the repeat runs, not every such curve was filed as active; the % refers to the signal ratio)
Outline: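 Antagonist mode: compounds are added alongside the adenylyl cyclase activator NKH477 (0.25 uM final) to CRE-bla HEK293T cells for 3 h. LiveBLAzer FRET substrate, 2 h at room temperature, reports bla expression.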
% is scaled to controls: 0 for no effect and ±100 for the full control effect.

Nc1cc(S(=O)(=O)O)ccc1O
inactive: Potency [1] | Potency [2] | Potency [3] | outcome [4] | outcome [5] | Potency [6] | Potency [7] | Potency [8] | Potency [9] | Potency [10] | Potency [11] | Potency [12] | Potency [13] | Potency [14] | Potency [15] | Potency [16] | Potency [17] | Potency [18]

OCCN(CCO)CCN(CCO)CCO
inactive: Potency [1] | Potency [2] | Potency [3] | outcome [4] | outcome [5] | Potency [6] | Potency [7] | Potency [8] | Potency [9] | Potency [10] | Potency [11] | Potency [12] | Potency [13] | Potency [14] | Potency [15] | Potency [19] | Potency [17] | Potency [18]

CC(C)(C)N
inactive: Potency [1] | Potency [2] | Potency [3] | outcome [4] | outcome [5] | Potency [6] | Potency [7] | Potency [8] | Potency [9] | Potency [10] | Potency [11] | Potency [12] | Potency [14] | Potency [15] | Potency [19] | Potency [16] | Potency [17]

CC(CC(=O)O)CC(C)(C)C (centres undefined)
inactive: Potency [1] | Potency [2] | Potency [3] | outcome [4] | outcome [5] | Potency [6] | Potency [7] | Potency [8] | Potency [9] | Potency [10] | Potency [11] | Potency [12] | Potency [14] | Potency [15] | Potency [19] | Potency [16] | Potency [17] | Potency [18]

O=C(/C=C/c1ccccc1)OCCCc1ccccc1
inactive: Potency [1] | Potency [2] | Potency [3] | outcome [4] | outcome [5] | Potency [6] | Potency [7] | Potency [8] | Potency [9] | Potency [10] | Potency [12] | Potency [13] | Potency [14] | Potency [15] | Potency [19] | Potency [16] | Potency [17]

CCCCCCCCCCCCS(=O)(=O)Cl
inactive: activity change, negative = cytotoxicity [1] -5.52% [at 19 µM] | activity, positive = activation [2] -14% [at 19 µM] | activity change [3] 1.68% [at 11.8 µM, active compounds read high] | activation [4] 0.356% [at 15.8 µM] | activation [5] -1.76% [at 11.8 µM] | activation [6] 0.955% [at 13.5 µM] | activation [7] -3.11% [at 13.6 µM] | activity change, negative = cytotoxicity [8] 0.65% [at 13.5 µM] | activity change, negative = cytotoxicity [9] -1.69% [at 13.5 µM] | activation [10] -3.88% [at 13.5 µM] | activity, negative = inhibition [11] 6.87% [at 12.7 µM] | activity, negative = inhibition [13] 0.609% [at 12.6 µM] | activation [14] 0.179% [at 15.8 µM] | activation [15] 1.16% [at 19 µM] | activity change, negative = inhibition [16] -6.85% [at 19 µM] | activation [17] 0.808% [at 19 µM] | activity change, negative = inhibition [18] -2.33% [at 18.9 µM]

C=CC(=O)OCC(Br)CBr (centres undefined)
inactive: Potency [1] | Potency [3] | outcome [4] | outcome [5] | Potency [6] | Potency [7] | Potency [8] | Potency [9] | Potency [10] | Potency [11] | Potency [12] | Potency [13] | Potency [14] | Potency [15] | Potency [19] | Potency [17] | Potency [18]
active: Potency [2] 68.6 µM

CCC(C)c1nccnc1OC (centres undefined)
inactive: Potency [1] | Potency [2] | Potency [3] | outcome [4] | outcome [5] | Potency [6] | Potency [7] | Potency [8] | Potency [9] | Potency [10] | Potency [11] | Potency [12] | Potency [13] | Potency [14] | Potency [15] | Potency [17] | Potency [18]

C=CCCCCCCCCC(=O)OCC
inactive: Potency [1] | Potency [2] | Potency [3] | outcome [4] | outcome [5] | Potency [6] | Potency [7] | Potency [8] | Potency [9] | Potency [10] | Potency [11] | Potency [12] | Potency [13] | Potency [14] | Potency [15] | Potency [19] | Potency [16] | Potency [17] | Potency [18]

Clc1nnc(Cl)c2ccccc12
active: Potency [2] 6.08 µM
inactive: Potency [1] | Potency [3] | outcome [4] | outcome [5] | Potency [6] | Potency [7] | Potency [8] | Potency [9] | Potency [10] | Potency [11] | Potency [13] | Potency [14] | Potency [19] | Potency [16] | Potency [18]

OCCN1CN(CCO)CN(CCO)C1
inactive: Potency [1] | Potency [2] | Potency [3] | outcome [4] | outcome [5] | Potency [6] | Potency [7] | Potency [8] | Potency [9] | Potency [10] | Potency [11] | Potency [13] | Potency [14] | Potency [15] | Potency [16] | Potency [17] | Potency [18]

CCCCNc1ccc(NCCCC)c2c1C(=O)c1ccccc1C2=O
inactive: activity change, negative = cytotoxicity [1] -4.75% [at 19 µM] | activity, positive = activation [2] 14.7% [at 19 µM] | activity change [3] -0.141% [at 11.8 µM, active compounds read high] | activation [4] -3.45% [at 15.8 µM] | activation [5] 0.174% [at 11.8 µM] | activation [6] 5.72% [at 13.5 µM] | activation [7] 1.5% [at 13.6 µM] | activity change, negative = cytotoxicity [8] -5.72% [at 13.5 µM] | activity change, negative = cytotoxicity [9] -1.83% [at 13.5 µM] | activation [10] 7.46% [at 13.5 µM] | activity, negative = inhibition [11] -10.8% [at 12.7 µM] | activation [12] -0.354% [at 15.9 µM] | activity, negative = inhibition [13] 4.22% [at 12.6 µM] | activation [14] -0.373% [at 15.8 µM] | activation [15] -1.16% [at 19 µM] | activity change, negative = inhibition [19] -1.01% [at 18.9 µM] | activity change, negative = inhibition [16] 1.56% [at 19 µM] | activation [17] 6.31% [at 19 µM] | activity change, negative = inhibition [18] -5.82% [at 18.9 µM]

CCCCS(=O)(=O)N[C@@H](Cc1ccc(OCCCCC2CCNCC2)cc1)C(=O)O
inactive: Potency [1] | Potency [2] | Potency [3] | outcome [4] | outcome [5] | Potency [6] | Potency [7] | Potency [8] | Potency [9] | Potency [10] | Potency [11] | Potency [12] | Potency [13] | Potency [14] | Potency [15] | Potency [19] | Potency [16] | Potency [18]
